Source: PubChem BioAssay
Wnt bcat act: Wnt/beta-catenin pathway activators, primary screen, cell-based, plate reader, single point. Wnt/beta-catenin reporter cell assay, activator. 300,000 compounds, 1.2% hits. activation, % at 9.35 µM; in the data active = activation above about 30%, passing the limit was not always enough; inconclusive = no clear call, values can overlap the other calls;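 note: 0% = neutral control wells and 100% = positive control wells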
Dyrk1A ADPGlo: rat Dyrk1A kinase inhibitors, primary screen, biochemical, single point, plate reader; 310,000 compounds, 0.43% hits; inhibition, % at 12.5 µM; ADP-Glo luminescence, NFATc1 peptide; AID 504441, 2011;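 note: plate controls were vehicle with enzyme for no effect and no enzyme for full effect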
NSD2 HMT inh: NSD2 histone methyltransferase inhibitors, primary screen, biochemical, AlphaScreen, single concentration, set 2; NSD2 peptide methylation, 120 min; 310,000 compounds, 0.54% hits; Histone-lysine N-methyltransferase NSD2 (Homo sapiens), O96028; inhibition, % at 12.5 µM
miR-122 sensor: miR-122 Renilla sensor signal increase in Huh7, primary screen, miR-122 inhibitor project, cell-based, single point, plate reader | Huh7 miR-122 Renilla luciferase sensor, 48 h; neutral wells = 0, positive control = 100 | activation (reporter increase), % at 12.5 µM | 340,000 compounds, 0.3% hits | AID 602342, 2012;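 active = mean replicate activation score at least 90 and every replicate individually at or above 90; inconclusive = only one of the two criteria met; inactive = neither criterion met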;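 note: higher luciferase means less miR-122 activity so hits act as miR-122 inhibitors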
MITF TRPM1 HTS: activators of MITF-driven TRPM1 promoter reporter, primary screen, cell-based, SK-MEL-5, luciferase, single point | activation, % at 12.5 µM | SK-MEL-5 TRPM1-promoter luciferase, 24 h; % of positive control, neutral wells = 0 | 300,000 compounds, 0.75% hits | AID 588334, 2011;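 active = mean activation of at least 80% with every replicate also reaching 80%; inconclusive = mean reaches 80% but some replicate falls short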;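 note: 0% = neutral control wells and 100% = parthenolide positive control wells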
INS-1E GSIS act: GLuc luminescence reporter in INS-1E cells, primary screen for activators of glucose-dependent secretion of insulin; activation, % at 16.6 µM; AID 743287, 2014; 370,000 compounds, 0.61% hits; INS-1E GLuc reporter insulin secretion, 2-3 h;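 active = lowest replicate activation of at least 40%, so every replicate reaches that level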;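 note: 0% = median of neutral control wells and 100% = median of IBMX positive control wells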
Numbers without * were called inactive; ? = inconclusive; / = no result given; ! = not confirmed by another sample; [ ] = remark or other dose. Only some compounds are listed: those with a hit (about 2.4% of all), similar ones and a draw of the others. Cut-off read from the data, not from the text of the source, unless noted: active = inhibition above about 50%; inactive = the rest.

SMILES | Wnt bcat act | Dyrk1A ADPGlo | NSD2 HMT inh | miR-122 sensor | MITF TRPM1 HTS | INS-1E GSIS act
O=C(O)c1cc(-c2ccc(-c3c(-c4ccc5c(c4)OCO5)noc3-c3ccsc3)cc2)nc2ccccc12 | 22 | -5 | / | -4 | 97* | /
CO[C@@H]1CN(C)C(=O)c2ccc(NC(C)=O)cc2OC[C@@H](C)N(C(=O)c2ccccc2)C[C@H]1C | / | / | / | / | / | 2
COc1ccc(C(=O)COC(=O)c2cc(=O)[nH]c3ccccc23)c(OC)c1 | 26 | 16 | 0 | / | 100* | 0
COc1cc(/C=C2\C(=N)N3N=C(S(C)(=O)=O)SC3=NC2=O)ccc1OCCOc1ccccc1C | 0 | -1 | 5 | -6 | / | /
C[C@H](CO)N1C[C@H](C)[C@@H](CN(C)C(=O)C2CCCCC2)Oc2cc(C3=CCCCC3)ccc2S1(=O)=O | / | / | / | 42[16.7 µM] | / | -42
O=C(O)c1cccc(N2C(=O)/C(=C/c3ccc(SCc4ccc(Cl)cc4)o3)SC2=S)c1 | ? | -11 | 112* | / | 8 | -3
Cc1ccc(-c2nnn(CC(=O)N(CC(=O)NC3CCCCC3)c3cnc4ccccc4c3)n2)o1 | / | 1 | 1 | 0 | 2 | /
COc1ccc(Cl)cc1N(CC(=O)N1CCCC1)S(=O)(=O)c1ccc(C)cc1 | -2 | -3 | -2 | 141* | 4 | 10
COc1ccc2c3c([nH]c2c1)[C@H](CO)N(C(=O)c1ccncc1)CC31CN(C(=O)Nc2cccc(F)c2)C1 | / | / | / | / | / | 15
CNC[C@@H]1Oc2ccc(N(C)C)cc2C(=O)N([C@@H](C)CO)C[C@H]1C | / | / | / | / | / | 11
COCC#Cc1cnc2c(c1)C(=O)N([C@@H](C)CO)C[C@@H](C)[C@H](CN(C)Cc1ccc(F)cc1)O2 | / | / | / | 2[16.7 µM] | / | 1
CCOC(=O)c1ccc(-c2ccc3c(c2)CCC3)nc1C | 38* | -6 | -7 | -5 | 76 | -26
CC(C)CN1CCN(C(=O)COC(=O)c2ccc(S(C)(=O)=O)c([N+](=O)[O-])c2)CC1 | -4 | / | / | -4 | / | 138*
O=C(NNC(=O)c1ccc(Cl)cc1Cl)c1csc(-c2cccnc2)n1 | -1 | 30 | -3 | -5 | 23 | 3
Cc1ccc(NC(=O)c2cc(-c3ccc4c(c3)OCO4)on2)cc1C | 3 | -1 | -2 | / | 29 | 4
Cc1ccsc1/C=N/n1c(-c2ccncc2)n[nH]c1=S | -5 | 4 | -1 | 0 | -2 | 48*
CCC(=O)N1C[C@@H](C)[C@@H](OC)CN(C)C(=O)c2ccc(NC(=O)c3ccc(F)cc3)cc2OC[C@H]1C | / | / | / | 12[16.7 µM] | / | -2
C[C@H]1CCCCO[C@@H](CN(C)CC2CCCCC2)[C@@H](C)CN([C@@H](C)CO)C(=O)c2cc(NC(=O)Nc3ccccc3)ccc2O1 | / | / | / | 3[16.7 µM] | / | 24
C[C@H](CO)N1C[C@H](C)[C@@H](CN(C)CC2CCCCC2)Oc2ncc(C#C[C@@H](C)O)cc2C1=O | / | / | / | -7[16.7 µM] | / | -5
C=CCN1C(=O)CSc2ccc(C(=O)OCC)cc21 | / | 9 | -5 | -5 | 6 | 69*
COc1ccc(C(=O)/C=C/Nc2cccc(C)n2)cc1OC | / | -3 | 1 | / | 93* | /
CC(=O)N(C)C[C@H]1Oc2ccc(N(C)C)cc2CC(=O)N(C)C[C@H]1C | / | / | / | / | / | -1
COc1ccc(C(C)(C)C)cc1NS(=O)(=O)c1cccc2cccnc12 | 5 | -1 | -8 | 117* | 6 | -5
CSc1ccccc1C(=O)OCC(=O)Nc1cccnc1Cl | 0 | 5 | -3 | -2 | 13 | 43*
CCOC(=O)c1oc2nc3c(cc2c1N)CCCC3 | 37* | / | 4 | -4 | / | -7
SMILES | Wnt bcat act | Dyrk1A ADPGlo | NSD2 HMT inh | miR-122 sensor | MITF TRPM1 HTS | INS-1E GSIS act
O=C(Nc1ccc(Cl)cc1Cl)c1ccc2ncsc2c1 | ? | 7 | 0 | -13 | 112* | 8
Cc1ccc([N+](=O)[O-])cc1S(=O)(=O)Nc1ccc(-c2ccc(N3CCCC3)nn2)cc1 | 2 | -2 | -6 | / | 13 | 6
C[C@@H]1CCCCO[C@H](CN(C)C(=O)c2ccccc2)[C@@H](C)CN([C@@H](C)CO)C(=O)c2cc(NS(=O)(=O)c3ccccc3)ccc2O1 | / | / | / | -8[16.7 µM] | / | -20
CCc1nc2sc3ccccc3c(=O)c2c(=O)n1Cc1ccco1 | -3 | -3 | 1 | / | -7 | 11
N#CCCCc1cc2ccccc2cn1 | 1 | 2 | / | -4 | 12 | 51*
O=C(C[C@H]1CC[C@@H]2[C@H](COC[C@H](O)CN2Cc2cccc(-c3ccncc3)c2)O1)N1CCN(c2ccccc2)CC1 | / | / | / | -6[16.7 µM] | / | -15
CCCCC(=O)Nc1cccc(-c2nnc(-c3ccccc3)o2)c1 | / | -1 | -3 | -5 | 13 | -8
C[C@@H]1CN([C@H](C)CO)C(=O)c2cccc(NS(=O)(=O)c3ccccc3)c2O[C@H]1CN(C)C(=O)NC1CCCCC1 | / | / | / | 8[16.7 µM] | / | 4
CCOC(=O)N1CCN(S(=O)(=O)N2CCCC(C(=O)NCc3cc(OC)ccc3OC)C2)CC1 (stereo not drawn) | -1 | / | -1 | -4 | / | 99*
CO[C@@H]1CN(C)C(=O)c2ccc(NS(C)(=O)=O)cc2OC[C@@H](C)N(C)C[C@@H]1C | / | / | / | -7[16.7 µM] | / | 9
C=CCN1C(=O)/C(=C2/Sc3ccccc3N2CC)SC1=S | -1 | 12 | -2 | -2 | 2 | -1
O=C(COc1ccc(Br)cc1CO)Nc1ccccc1F | 2 | -1 | -2 | 1 | 102* | 5
COc1cc(/C=N/Nc2ccc(C(F)(F)F)cn2)ccc1O | 31* | 28 | 0 | / | 10 | -10
O=C(CCc1nc2ccccc2c(=O)[nH]1)NNC(=O)c1cccc(Cl)c1 | 0 | 15 | / | 0 | -8 | 44*
CC(=O)Nc1cccc2c1O[C@H](CN(C)S(C)(=O)=O)[C@@H](C)CN(C)C2=O | / | / | / | / | / | 2
Cc1ccnc(NS(=O)(=O)c2ccc(NC(=O)CCc3ccccc3)cc2)n1 | -2 | 7 | 1 | / | 7 | 42*
O=C(CCc1nnc(C2CCCCC2)o1)N1CCN(c2ccccc2F)CC1 | 33* | -1 | 0 | / | 74 | -6
COc1ccc2nc(Nc3nc(C)c(C(C)=O)s3)sc2c1 | 56* | -3 | -8 | -7 | 69 | /
CCOC(=O)CSc1nc2ccc(C)cc2cc1C#N | -1 | -3 | / | -3 | 134* | 45
COc1ccc(-c2nnc(SCC(=O)N3CCCCC3)o2)cc1OC | -1 | -7 | / | -1 | -6 | 4
O=C(NCCCN1CCCC1=O)c1cccc(NS(=O)(=O)c2ccc(Br)cc2)c1 | 1 | -3 | 0 | -5 | -4 | -7
C=CCOc1c(Br)cc(/C=N/Nc2ccc(C(=O)O)cc2)cc1OCC | 10 | -2 | 12 | / | 105* | /
C/C=C/c1cccc(-c2nc(C(=O)NCCN3CCCCC3)cc3c2[C@H](CCO)N([S@@](=O)C(C)(C)C)C3)c1 | / | / | / | / | / | 8
O=[N+]([O-])c1cccc(N/N=C/c2ccc(N3CCOCC3)cc2)c1 | 13 | 8 | 7 | / | 127* | 8
CCCN1C[C@@H](C)[C@H](OC)CN(C)C(=O)c2ccc(NC(=O)Nc3ccccc3F)cc2OC[C@@H]1C | / | / | / | / | / | -19
